# KDM5B inhibitor – blocks human KDM5B histone demethylase activity; Q9UGL1; KDM5B demethylase, FDH-coupled NADH fluorescence (FDH is formaldehyde dehydrogenase); Potency, µM (titrated, usually from 57.7 µM), most hits filed as inhibitors; 220,000 tested, 2.6% active; active means well fitted inhibition curve with a large enough effect; further: 0% is about no effect; nearly all actives have a fitted effect of over 70% in size
#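 qHTS format, multiple compound concentrations. Buffer 50 mM HEPES pH 7.5/0.01% Tween-20; 200 nM KDM5BΔAP final; 10 min compound preincubation; substrate-mix levels 12.5 µM peptide, 25 µM α-KG, 0.25 mM NAD⁺; 30 min RT; ΔRFU.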
# An asterisk follows results filed as active; i = inactive. This is one part of a sample in which hits are shown more often than they occur. Potency means the concentration at half of the fitted maximal effect.
SMILES,KDM5B inhibitor
COc1ccc(NCC(=O)Nc2ccccc2C(=O)NC2CC2)cc1,i
CCn1nc(C(=O)NCc2cc3ccccc3[nH]2)c2ccccc2c1=O,i
O=C(NCCc1ccc(Cl)cc1)c1nc(-c2ccc(Cl)cc2Cl)c2ccccn12,79µM*
CCOCCCNC(=O)C1CC(=O)N(CCc2c[nH]c3ccc(C)cc23)C1 (stereo unspecified),i
NCCc1noc(-c2ccccc2)n1,i
CC1=C[C@@H](CNc2ccccn2)[C@H](C(C)C)C[C@H]1Cc1nnc(-c2ccc(C)cc2)o1,i
CC(C)(C)c1ccc(NC(=O)CCC(=O)O)cc1,i
Cc1cn2nc(C(=O)Nc3ccccc3F)cc2c(N(C)Cc2ccccc2)n1,22µM*
CCOCCCNC(=O)NCC1Cn2cccc2CN1Cc1ccccc1 (stereo unspecified),28µM*
Cc1ccc(-c2noc([C@@H]3C[C@@H](O)CN3Cc3ncc[nH]3)n2)cc1F,i
CC(NS(=O)(=O)c1cccs1)c1ccccn1 (stereo unspecified),i
COc1ccc(-c2nc(SCC(=O)N3CCCC3c3ccc4c(c3)OCCO4)n[nH]2)cc1 (stereo unspecified),i
O=C(CCn1cnc2sc3c(c2c1=O)CCCC3)NCc1cccc(CN2CCCCCC2)c1,i
COc1ccc(-c2cc(C(=O)N3CCCC3)ccn2)cc1F,28µM*
CCOc1ccc2nc(N3CCC(C(=O)NCCc4cc(OC)ccc4OC)CC3)sc2c1,i
O=C(NC1CCCC1)c1ccc2ccccc2c1,i
COc1cccc(C(=O)NCC2Cn3cccc3C(=O)N2C)c1 (stereo unspecified),i
CN(C)C[C@@H]1CN(c2ccccn2)C[C@H]1NC(=O)c1ccoc1,28µM*
CCCC(C)N1CC2(CCN(C(=O)c3c(CC)noc3C)CC2)OC1=O (stereo unspecified),i
O=C(COC(=O)c1cc2c(s1)CCC2)NC(=O)NC1CCCC1,i
CC(C)CSc1nnc(SCC(=O)NCc2ccccc2)s1,i
CCc1noc(-c2cn(C3CCN(C(=O)c4ccc(F)c(F)c4)CC3)nn2)n1,i
O=C(c1cnn(Cc2ccccc2)c1)N1CCN(S(=O)(=O)c2cccc(Br)c2)CC1,i
O=C(/C=C/c1ccco1)N1CCCC(C(F)(F)F)C1 (stereo unspecified),i
CC(=O)N1C[C@@H]2CCCN3CCC[C@@H]([C@H]23)[C@H]1CCCC(=O)NCCN1CCCCC1,22µM*
SMILES,KDM5B inhibitor
c1csc(-c2nc3ccncc3[nH]2)c1,32µM*
CCC1CCCCN1C(=O)Cn1cnc2c1c(=O)n(C)c(=O)n2C (stereo unspecified),i
Cc1noc(C)c1CCC(=O)Nc1nc(-c2ccc3c(c2)CCO3)cs1,i
O=C(Cn1cccc1-c1nc(-c2ccc(F)c(Br)c2)no1)NC1CCCC1,i
CCCc1noc(-c2cccn3c(CNC(=O)c4cccc(F)c4)nnc23)n1,25µM*
CC(C)(C)c1ccccc1NC(=O)CSc1nc2ncc(Br)cc2[nH]1,i
Cc1ccc(C)c2sc(N3CCN(C(=O)c4ccco4)CC3)nc12,i
O=C(CCC1CCN(C(=O)c2ccccc2)CC1)N1CCOCC1,i
COCCN1CCNc2nc(COc3cccc(C#N)c3)n(Cc3ccccc3)c2C1=O,i
CN(Cc1cc(C2CC2)n[nH]1)c1nccc(-c2cccnc2)n1,22µM*
CNC(=O)NC(=O)Cn1nnc(-c2ccc(F)c(C)c2)n1,i
COc1cccc(CC(=O)NC(C)C(=O)N2CCN(c3ccccn3)CC2)c1 (stereo unspecified),25µM*
COc1cccc(C(C)N(C)C(=O)c2cc(Cn3ccnc3C(C)C)[nH]n2)c1 (stereo unspecified),i
CCC(NC(=O)c1cncc(Br)c1)c1ccccc1 (stereo unspecified),i
O=C(NC1CCCCCC1)c1cc2n(n1)CC(c1ccc(Cl)cc1)OC2 (stereo unspecified),i
O=C(NCCc1noc(-c2ccccc2)n1)C1NCCc2[nH]cnc21 (stereo unspecified),35µM*
Cn1nc(CC(=O)OCC(=O)NC2CC2)c2ccccc2c1=O,i
CC(C)NC(=O)c1nc(-c2ccc([S+](C)(=O)[O-])cc2)c2ccccn12,i
COc1ccc(-c2nc(C)nc3c2CCN(CC2CCCCC2)CC3)cc1,28µM*
COc1cccc(C(=O)NCCn2ccn3nc(-c4ccc(C)c(C)c4)cc3c2=O)c1,i
COCCNc1ncc(-c2ccc(F)cc2)c2c1OCC2,32µM*
O=C(Cc1ccc(N(Cc2ccccc2)C(=O)c2ccco2)cc1)NCCc1ccccc1,i
CN(C)c1nccnc1OC1CCN(C(=O)c2ccoc2)C1 (stereo unspecified),i
Cc1noc(-c2cccc(F)c2)c1C(=O)NCc1cccc2ccccc12,i
O=C(N/N=C/C1CC=CCC1)c1cccs1 (stereo unspecified),i
SMILES,KDM5B inhibitor
Cc1ccsc1CCNS(=O)(=O)c1ccc2c(c1)NC(=O)CC(C)S2 (stereo unspecified),i
O=C1NCCCC[C@@H]1Nc1ccc(-c2nc(COc3ccccc3)no2)cn1,28µM*
O=C(NC1CC1)c1nc(-c2ccc(Cl)cc2Cl)c2ccccn12,28µM*
COCc1cc(=O)n(CC(=O)Nc2ccc(Br)cc2)c(N2CCOCC2)n1,i
COc1cccc(CCC(=O)NC(C)C(=O)N2CCN(c3ccccn3)CC2)c1 (stereo unspecified),22µM*
Cc1ccc(-n2c(C3CCN(C(=O)COc4ccc(Cl)cc4)CC3)n[nH]c2=O)cc1,i
COc1cccc(NC(=O)Cn2c(N3CCN(c4ccccc4)CC3)nc(C)cc2=O)c1,i
O=C(NCCn1nc(-c2ccc(F)cc2)ccc1=O)c1cccc(C(F)(F)F)c1,i
O=C(NCC1(N2CCOCC2)CCCCC1)c1nn(-c2ccccc2)c(=O)c2ccccc12,i
O=C(CCc1ccccc1)NCC1CCCO1 (stereo unspecified),i
Cc1noc(-c2cccs2)c1C(=O)NCCC(c1ccccc1)c1ccccc1,35µM*
Cc1cc2cc(-c3c(C)noc3C)nc(NCC3CC3)c2o1,i
CCc1ccc(CNC(=O)c2cc(Cl)c(NC(=O)C3=C(C)OCCS3)cc2OC)cc1,i
O=C(Nc1cccc(C(F)(F)F)c1)C1=CCN(Cc2ccccc2F)CC1,i
CCc1c(C)sc(NC(=O)/C=C/c2c(Cl)cccc2Cl)c1C#N,i
Cc1ccc2c(Cl)cc(Cl)c(OCC(=O)NC(=O)NC3CCCC3)c2n1,i
COc1ccc(CCNc2nc3ccccc3nc2C(=O)OCC(C)C)cc1OC,i
CC(C)(Oc1ccc(Cl)cc1)C(=O)N1CCN(c2nccs2)CC1,i
O=c1c2ccccc2cnn1CN1CCN(S(=O)(=O)c2cccc(Cl)c2)CC1,i
CN(C)CCCC(=O)N1Cc2ccccc2CC2(CCCCN2Cc2ccccc2)C1 (stereo unspecified),i
N#Cc1cccnc1Oc1ccccc1CN1CCCCC1,i
CCOC(=O)c1sc(N)c(C#N)c1CSc1ccc(C)cc1C,i
CN(C)C(=O)N1Cc2ccccc2OC2(CCN(C(=O)c3cccc4[nH]ccc34)CC2)C1,i
Cc1ccc(C(=O)CC2(O)C(=O)N(CN3CCN(C)CC3)c3ccccc32)s1 (stereo unspecified),i
CSc1ccccc1NC(=O)c1cc(F)c(F)cc1Cl,i
SMILES,KDM5B inhibitor
CCOc1ccc(NC(=O)c2sc3nc(-c4ccc(OC)cc4)cn3c2C)cc1,i
CC(C)n1cnnc1SCC(=O)N(C)CCOc1ccc(Br)cc1,i
CC(=O)c1cccc(NC(=O)Cn2ccn3nc(-c4ccccc4)cc3c2=O)c1,i
CCC(=O)N1CCC(Cc2noc(-c3ccccc3)n2)C1 (stereo unspecified),i
CC(CNC(=O)Cn1cc(C(N)=O)c2ccccc21)c1ccccc1 (stereo unspecified),i
N#C/C(=C/c1ccsc1)c1ccc2ccccc2n1,i
O=C(C[C@@H]1O[C@H](CNS(=O)(=O)c2ccccc2)[C@@H](O)[C@H]1O)N1CCN(c2ccccc2)CC1,i
CN(CC(=O)Nc1cccc(F)c1)C(=O)C1CCN(c2ccc(C#N)cn2)CC1,i
Cc1ccc(S(=O)(=O)N2CCCN(c3nccc(C(F)(F)F)n3)CC2)cc1,i
